Experimental data: PubChem BioAssay AID1159580 (chemical genetic matrix, 2015)
Out of some 5,500 compounds screened, about 2,000 (36%) were called active. Inconclusive results (about 18%) are left out. No stated cut-off is given here; in the data, active means normalized growth mostly below about 0.91 (no sharp cut-off); inconclusive means no clear call, values can overlap the other calls; inactive means mostly above about 0.92. This is one part of the list.

Experiment: chemical genetic growth profiling, strain panel (AID 1159580);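 further: tested at 20 µM; growth read once vehicle control cultures reached saturation at 30 °C; 1 = growth at the plate median or of vehicle wells; lower values mean less growth of the strain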
Conditions: S. cerevisiae deletion strains, growth OD
[1] = locus YAL040C, strain CLN3, active compounds read low
[2] = locus YCL061C, strain MRC1 (second series), active compounds read low
[3] = locus YDR363W, strain ESC2, active compounds read low
[4] = locus YER002W, strain NOP16, active compounds read low
[5] = locus YGR078C, strain PAC10, active compounds read low
[6] = locus YJR075W, strain HOC1, active compounds read low
[7] = locus YMR263W, strain SAP30, active compounds read low
[8] = locus YMR307W, strain GAS1, active compounds read low
[9] = locus YNL153C, strain GIM3, active compounds read low
[10] = locus YNL175C, strain NOP13, active compounds read low
[11] = locus YNL197C, strain WHI3, active compounds read low
[12] = locus YNL224C, strain SQS1, active compounds read low
[13] = locus YNL322C, strain KRE1, active compounds read low
[14] = locus YOR083W, strain WHI5 (second series), active compounds read low
[15] = locus YPL055C, strain LGE1, active compounds read low
[16] = locus YPL241C, strain CIN2, active compounds read low
[17] = locus YDR150W, strain NUM1, active compounds read low
[18] = locus YNL128W, strain TEP1, active compounds read low

Measured: normalized growth

CNCCNS(=O)(=O)c1cccc2cnccc12
inactive: [1] 1 | [2] 1 | [3] 1.03 | [4] 1 | [5] 1.02 | [6] 1.01 | [7] 0.998 | [8] 1 | [9] 1.01 | [10] 1.01 | [11] 1.04 | [12] 1 | [13] 1.02 | [14] 1 | [15] 1.01 | [16] 0.999

CCOC(=O)c1csc(N/N=C2/CCCc3ccccc32)n1
inactive: [17] 0.897 | locus YGR229C, strain SMI1, active compounds read low 0.986 | locus YJR043C, strain POL32, active compounds read low 0.965 | locus YLR058C, strain SHM2 (second series), active compounds read low 0.976 | locus YLR262C, strain YPT6, active compounds read low 0.868 | [18] 0.971 | [13] 1 | locus YOL006C, strain TOP1, active compounds read low 0.849
active: locus YBR229C, strain ROT2, active compounds read low 0.887 | locus YDL101C, strain DUN1, active compounds read low 0.862 | locus YDL134C, strain PPH21, active compounds read low 0.458 | locus YEL061C, strain CIN8, active compounds read low 0.821 | [5] 0.899 | locus YHR030C, strain SLT2, active compounds read low 0.232 | locus YHR087W, strain rtc3, active compounds read low 0.899 | [6] 0.867 | locus YLR039C, strain RIC1, active compounds read low 0.701 | locus YLR085C, strain ARP6, active compounds read low 0.573 | locus YML094W, strain GIM5, active compounds read low 0.749 | locus YMR219W, strain ESC1, active compounds read low 0.92 | [7] 0.88 | [8] 0.631 | [9] 0.915 | locus YNL298W, strain CLA4 (second series), active compounds read low 0.732 | locus YNR030W, strain Alg12, active compounds read low 0.779 | [15] 0.692 | [16] 0.747 | locus YPR135W, strain CTF4, active compounds read low 0.629

Cc1c2ccncc2c(C)c2c1[nH]c1ccccc12
active: [1] 0.101 | [2] 0.0557 | [17] 0.13 | [3] 0.153 | [4] 0.0868 | [5] 0.0788 | [7] 0.362 | [18] 0.083 | [9] 0.0799 | [10] 0.0703 | [11] 0.0671 | [12] 0.0631 | [14] 0.079 | [15] 0.101

COC(=O)c1cc2c(cn1)[nH]c1ccccc12
inactive: [1] 0.978 | [2] 1 | [17] 0.999 | [3] 0.996 | [4] 0.986 | [7] 1 | [8] 0.998 | [9] 0.995 | [10] 0.988 | [11] 0.993 | [12] 0.981 | [13] 1.01 | [14] 0.96 | [16] 1
